“And” between values parts separate entries of the source, which are not always exact repeats. Equal entries are not always repeated. A structure can be active in one record and inactive in another. The source made the active and inactive calls. The calls were made as follows: active = hit-call score of the fitted dose curve at least 0.9, where 1 is the maximum; inactive = score below 0.9.
Experiments:
Settings in all cases: mRNA level, 48 h; actives raise or lower the signal
[1] = read-out: BCL2L11 (gene 10018); assay: LTEA_HepaRG_BCL2L11: Life Technologies and Expression Analysis (LTEA) Assay for Bcl-2 (BCL2L11) gene using HepaRG (AID 2283473)
Procedure, shortened: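 Human hepatic HepaRG cultures are treated 48 h with test chemicals (maximum 100 uM, 0.5% DMSO vehicle). Expression of BCL2L11 is measured by qRT-PCR against ACTB, GAPDH and POLR2A, with activity in either direction scored relative to vehicle.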

[2] = read-out: Apoptosis regulator Bcl-2 (Homo sapiens) (UniProt P10415); assay: LTEA_HepaRG_BCL2: Life Technologies and Expression Analysis (LTEA) Assay for Bcl-2 gene using HepaRG (AID 2283475);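 also: BCL2 transcript by TaqMan qRT-PCR normalised to ACTB GAPDH and POLR2A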
Procedure, shortened: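 qRT-PCR read-out (Fluidigm TaqMan) of BCL2 transcript, normalised to three housekeeping genes, after 48 h chemical exposure of HepaRG cells; 8-point half-log series, top 100 uM, 0.5% DMSO vehicle. Gain or loss of signal fitted relative to DMSO baseline.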

[3] = read-out: Caspase-3 (Homo sapiens) (UniProt P42574); assay: LTEA_HepaRG_CASP3: Life Technologies and Expression Analysis (LTEA) Assay for cysteine-aspartic acid protease (CASP3) using HepaRG (AID 2283477)
Procedure, shortened: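 Transcript-level assay: CASP3 mRNA in human HepaRG after 48 h treatment, eight half-log concentrations from 100 uM in 0.5% DMSO, quantified by qRT-PCR.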

[4] = read-out: Cytochrome P450 (CYP24A1), CYP24A1 (gene 1591); assay: LTEA_HepaRG_CYP24A1: Life Technologies and Expression Analysis (LTEA) Assay for Cytochrome P450 (CYP24A1) using HepaRG (AID 2283478)
Procedure, shortened: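 Gene expression of CYP24A1 by TaqMan qRT-PCR in HepaRG after 48 h treatment, highest concentration 100 uM; activity fitted in both directions relative to DMSO vehicle.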

[5] = read-out: Cytochrome P450 (CYP1A2), CYP1A2 (gene 1544); assay: LTEA_HepaRG_CYP1A2: Life Technologies and Expression Analysis (LTEA) Assay for Cytochrome P450 (CYP1A2) using HepaRG (AID 2283479);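 as to AC50: TaqMan qRT-PCR transcript level normalized to ACTB GAPDH and POLR2A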
Procedure, shortened: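 In duplicate wells, HepaRG cultures maintained in 0.5% DMSO were treated 48 h across an 8-point, half-log series topping at 100 uM; phenobarbital (1 mM) served as induction control. Expression was read by qRT-PCR.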

[6] = read-out: cysteine-aspartic acid protease (CASP8), CASP8 (gene 841); assay: LTEA_HepaRG_CASP8: Life Technologies and Expression Analysis (LTEA) Assay for cysteine-aspartic acid protease (CASP8) using HepaRG (AID 2283480)
Procedure, shortened: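 Concentration-response in duplicate up to 100 uM (half-log steps, 0.5% DMSO) on differentiated HepaRG cultures for 48 h. Expression change of CASP8 mRNA is determined by TaqMan qRT-PCR with housekeeping-gene normalization.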

[7] = read-out: Cytochrome P450 (CYP2B6), CYP2B6 (gene 1555); assay: LTEA_HepaRG_CYP2B6: Life Technologies and Expression Analysis (LTEA) Assay for Cytochrome P450 (CYP2B6) using HepaRG (AID 2283481)
Procedure, shortened: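 Human HepaRG, 48 h dosing, 0.5% DMSO vehicle, top dose 100 uM. CYP2B6 transcript by qRT-PCR, housekeeping-normalized, bidirectional curve fit.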

[8] = read-out: Apolipoprotein A-V (APOA5) gene, APOA5 (gene 116519); assay: LTEA_HepaRG_APOA5: Life Technologies and Expression Analysis (LTEA) Assay for Apolipoprotein A-V (APOA5) gene using HepaRG (AID 2283474)
Procedure, shortened: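 Concentration-response of APOA5 expression in HepaRG: eight half-log doses to 100 uM, 48 h, qRT-PCR normalized to ACTB/GAPDH/POLR2A, bidirectional fitting with 0.5% DMSO as baseline.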

[9] = read-out: Bcl-2 (BID) gene, BID (gene 637); assay: LTEA_HepaRG_BID: Life Technologies and Expression Analysis (LTEA) Assay for Bcl-2 (BID) gene using HepaRG (AID 2283476)
Procedure, shortened: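 HepaRG, 48 h exposure, 8-pt half-log series, top 100 uM, 0.5% DMSO vehicle, duplicates. Readout: BID mRNA by TaqMan qRT-PCR; housekeeping-normalized; bidirectional curve fit vs DMSO baseline.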

[10] = read-out: Cytochrome P450 2C19 (Homo sapiens) (UniProt P33261); assay: LTEA_HepaRG_CYP2C19: Life Technologies and Expression Analysis (LTEA) Assay for CYP2C19 using HepaRG (AID 2283482)
Procedure, shortened: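 Endpoint: CYP2C19 mRNA change, bidirectional fit vs 0.5% DMSO. Cells: HepaRG, 48 h exposure, eight-point series topping at 100 uM. Quantitation: qRT-PCR normalized to ACTB, GAPDH, POLR2A.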

Measured: AC50

Cytochrome P450 2C19 (Homo sapiens), sequence (P33261 whole entry, looked up): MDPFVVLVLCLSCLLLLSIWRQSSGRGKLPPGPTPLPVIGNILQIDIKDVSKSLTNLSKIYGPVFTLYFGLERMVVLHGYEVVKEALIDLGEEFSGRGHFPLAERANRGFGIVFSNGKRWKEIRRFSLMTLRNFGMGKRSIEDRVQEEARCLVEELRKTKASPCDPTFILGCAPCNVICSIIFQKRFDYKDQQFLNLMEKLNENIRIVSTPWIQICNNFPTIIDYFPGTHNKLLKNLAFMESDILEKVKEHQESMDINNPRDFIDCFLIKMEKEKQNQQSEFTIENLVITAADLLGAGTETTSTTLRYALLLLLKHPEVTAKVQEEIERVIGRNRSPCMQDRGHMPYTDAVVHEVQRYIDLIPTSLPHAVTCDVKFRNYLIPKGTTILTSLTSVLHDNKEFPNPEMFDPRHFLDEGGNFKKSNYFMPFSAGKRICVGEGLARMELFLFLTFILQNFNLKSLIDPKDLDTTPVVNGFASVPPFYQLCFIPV
Caspase-3 (Homo sapiens), sequence (P42574 whole entry, looked up): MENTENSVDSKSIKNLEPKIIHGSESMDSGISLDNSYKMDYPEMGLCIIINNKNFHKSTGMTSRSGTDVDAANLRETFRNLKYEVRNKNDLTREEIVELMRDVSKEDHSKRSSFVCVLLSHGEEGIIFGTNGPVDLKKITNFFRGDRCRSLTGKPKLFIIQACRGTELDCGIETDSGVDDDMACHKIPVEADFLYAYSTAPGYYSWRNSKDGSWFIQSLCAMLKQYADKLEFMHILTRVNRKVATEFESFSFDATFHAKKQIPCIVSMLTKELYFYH
Apoptosis regulator Bcl-2 (Homo sapiens), sequence (P10415 whole entry, looked up): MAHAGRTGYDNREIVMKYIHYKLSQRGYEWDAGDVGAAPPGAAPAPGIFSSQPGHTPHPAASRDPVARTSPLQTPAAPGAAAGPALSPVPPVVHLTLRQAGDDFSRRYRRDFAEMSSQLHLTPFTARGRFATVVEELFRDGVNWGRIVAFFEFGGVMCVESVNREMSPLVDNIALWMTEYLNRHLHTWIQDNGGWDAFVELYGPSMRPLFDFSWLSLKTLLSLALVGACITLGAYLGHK

COc1nn(CSP(=S)(OC)OC)c(=O)s1
active: [5] 12.1 µM | [7] 4.94 µM
inactive: [1] | [2] | [3] | [4] | [6]

Cc1[nH]c(=O)n(C(C)(C)C)c(=O)c1Cl
inactive: [8] | [2] | [3] | [4] | [6]
active: [5] 36.2 µM | [7] 15.6 µM

CC(C)N(C(=O)COc1nnc(C(F)(F)F)s1)c1ccc(F)cc1
active: [8] 78.4 µM
not listed: [1] | [9] | [10]
inactive: all other assays above

COP(=O)(OC)OC=C(Cl)Cl
active: [7] 6.48 µM
inactive: [2] | [3] | [4] | [5] | [6]

O=[N+]([O-])c1c(Cl)c(Cl)c(Cl)c(Cl)c1Cl
inactive: [8] | [2] | [3] | [4] | [6]
active: [5] 36.7 µM | [7] 5.88 µM

O=C(O)COc1ccc(Cl)cc1Cl
active: [5] 50 µM | [7] 20.8 µM
not listed: [9] | [10]
inactive: all other assays above

O=C(Nc1ccccc1)Nc1cnns1
active: [5] 68 µM
not listed: [1] | [9] | [10]
inactive: all other assays above

CC(C)(C)C(O)C(Oc1ccc(Cl)cc1)n1cncn1 (stereo not drawn)
active: [5] 22.2 µM and 36.8 µM and 32.8 µM | [7] 2.21 µM and 3.37 µM and 1.68 µM | [10] 2.61 µM and 3.24 µM and 1.89 µM
not listed: [1] | [8]
inactive: all other assays above

CCC(C)Nc1c([N+](=O)[O-])cc(C(C)(C)C)cc1[N+](=O)[O-] (stereo not drawn)
active: [7] 3.52 µM
not listed: [8] | [9] | [10]
inactive: all other assays above

O=S1OCC2C(CO1)C1(Cl)C(Cl)=C(Cl)C2(Cl)C1(Cl)Cl (stereo not drawn)
active: [8] 63.8 µM | [2] 84.7 µM | [5] 35.4 µM | [7] 90.1 µM
inactive: [3] | [4] | [6]

CC1(C)C(C=C(Cl)Cl)C1C(=O)OC(C#N)c1ccc(F)c(Oc2ccccc2)c1 (stereo not drawn)
active: [5] 20.2 µM | [7] 18.4 µM
inactive: [2] | [9] | [3] | [4] | [6]

CC(C)(C)C(O)/C(=C\c1ccc(Cl)cc1Cl)n1cncn1 (stereo not drawn)
inactive: [3] | [4] | [5]
active: [2] 21.8 µM | [6] 80.6 µM | [7] 0.748 µM

CC[C@H](C)[C@H]1O[C@]2(C=C[C@@H]1C)C[C@@H]1C[C@@H](C/C=C(\C)[C@@H](O[C@H]3C[C@H](OC)[C@@H](O[C@H]4C[C@H](OC)[C@@H](O)[C@H](C)O4)[C@H](C)O3)[C@@H](C)/C=C/C=C3\CO[C@@H]4[C@H](O)C(C)=C[C@@H](C(=O)O1)[C@]34O)O2 (tested in a mixture with another compound)
inactive: [3] | [4] | [6]
active: [8] 13.6 µM | [2] 9.08 µM | [5] 10.9 µM | [7] 11 µM

O=C(NC(=O)c1c(F)cccc1F)Nc1ccc(OC(F)(F)C(F)OC(F)(F)F)c(Cl)c1 (stereo not drawn)
active: [5] 12.3 µM
not listed: [1] | [9] | [10]
inactive: all other assays above

CCCN(CCC)c1c([N+](=O)[O-])cc(C(F)(F)F)cc1[N+](=O)[O-]
inactive: [2] | [3] | [4] | [6]
active: [5] 32.3 µM | [7] 50 µM

O=S(=O)(O)C(F)(F)C(F)(F)C(F)(F)C(F)(F)C(F)(F)C(F)(F)C(F)(F)C(F)(F)F
inactive: [9] | [3] | [4] | [6]
active: [2] 50 µM and 65.5 µM and 48 µM | [3] 22.1 µM | [4] 0.00316 µM | [5] 84.5 µM and 10.3 µM and 48 µM | [6] 34.5 µM | [7] 88.9 µM [middle of 4 runs]

CCOC1Oc2ccc(OS(C)(=O)=O)cc2C1(C)C (stereo not drawn)
active: [2] 82.1 µM | [5] 73.3 µM | [7] 91.3 µM
not listed: [8] | [10]
inactive: all other assays above

COP(=S)(OC)Oc1ccc([N+](=O)[O-])cc1
active: [5] 32.8 µM | [7] 15.7 µM
inactive: [2] | [9] | [3] | [4] | [6]

CNC(=O)Oc1ccccc1OC(C)C
active: [7] 3.17 µM
not listed: [8] | [9] | [10]
inactive: all other assays above

COP(=S)(OC)Oc1ccc(SC)c(C)c1
active: [5] 35 µM | [7] 7.23 µM | [10] 50 µM
not listed: [8] | [9]
inactive: all other assays above

N#CN
not listed: [1] | [8] | [10]
inactive: all other assays above

O=C1c2ccccc2C(=O)N1SC(Cl)(Cl)Cl
not listed: [1] | [9] | [10]
inactive: all other assays above

O=[N+]([O-])/N=C1\NCCN1Cc1ccc(Cl)nc1
active: [3] 26.7 µM | [5] 23.6 µM | [7] 13.2 µM | [10] 34 µM
inactive: [2] | [4] | [6]

CCC(C)(C)C(=O)OC1=C(c2ccc(Cl)cc2Cl)C(=O)OC12CCCCC2
active: [5] 50 µM
inactive: [2] | [3] | [4] | [6] | [7]

CCN(CC)C(=O)SCc1ccc(Cl)cc1
inactive: [2] | [3] | [4] | [5] | [6]
active: [7] 4.36 µM

O=C(O)CCCOc1ccc(Cl)cc1Cl
inactive: [2] | [3] | [4] | [6]
active: [5] 73.8 µM | [7] 15.2 µM

CC(C)OC(=O)Nc1cccc(Cl)c1
active: [7] 50 µM
inactive: [2] | [3] | [4] | [5] | [6]

C#CCN1C(=O)COc2cc(F)c(N3C(=O)C4=C(CCCC4)C3=O)cc21
inactive: [2] | [3] | [4] | [5] | [6]
active: [7] 0.84 µM | [10] 6.97 µM

Oc1cc(Cl)ccc1Oc1ccc(Cl)cc1Cl
active: [7] 17 µM and 51 µM
inactive: [2] | [3] | [4] | [5] | [6] | [7]

Oc1ccc(Cl)cc1Cc1ccccc1
inactive: [2] | [3] | [4] | [5] | [6] | [7]

ClC1C(Cl)C(Cl)C(Cl)C(Cl)C1Cl (stereo not drawn)
inactive: [2] | [3] | [4] | [5] | [6]
active: [7] 758 nM and 392 nM

O=C(O)C(F)(F)C(F)(F)C(F)(F)C(F)(F)C(F)(F)C(F)(F)C(F)(F)F
inactive: [2] | [3] | [4] | [5] | [6]
active: [7] 17.9 µM and 3.15 µM

CNC(=O)CSP(=S)(OC)OC
active: [5] 16.2 µM | [7] 23.1 µM
inactive: [2] | [3] | [4] | [6]

CNC(=O)Oc1cccc(N=CN(C)C)c1
not listed: [1] | [8] | [9]
inactive: all other assays above

Clc1ccccc1-c1nnc(-c2ccccc2Cl)nn1
inactive: [2] | [3] | [4] | [6]
active: [5] 17.3 µM | [7] 7.28 µM

CCc1ccc(C(=O)NN(C(=O)c2cc(C)cc(C)c2)C(C)(C)C)cc1
active: [7] 92.4 µM
inactive: [2] | [3] | [4] | [5] | [6]

OCCOc1ccccc1
active: [7] 50 µM
inactive: [2] | [3] | [4] | [5] | [6]

CN1CSC(=S)N(C)C1
active: [5] 34.7 µM
not listed: [1] | [8] | [9]
inactive: all other assays above

CCCN(CCOc1c(Cl)cc(Cl)cc1Cl)C(=O)n1ccnc1
active: [2] 28.9 µM | [5] 3.86 µM | [7] 31 µM
inactive: [3] | [4] | [6]

CC1(c2ccc(Oc3ccccc3)cc2)OC(=O)N(Nc2ccccc2)C1=O (stereo not drawn)
active: [2] 9.6 µM | [5] 50.2 µM | [6] 11.7 µM | [7] 8.83 µM
inactive: [3] | [4]

C[C@H]1[C@H](c2ccc(Cl)cc2)SC(=O)N1C(=O)NC1CCCCC1
inactive: [3] | [4] | [6]
active: [2] 76 µM | [5] 83.9 µM | [7] 81.7 µM

N#Cc1c(Cl)c(Cl)c(Cl)c(C#N)c1Cl
active: [5] 13.7 µM
not listed: [1] | [8] | [9]
inactive: all other assays above

CNC(=O)/C=C(\C)OP(=O)(OC)OC
inactive: [2] | [3] | [4] | [5] | [6] | [7]

CCC(C)(NC(=O)c1cc(Cl)c(C)c(Cl)c1)C(=O)CCl (stereo not drawn)
active: [3] 92.4 µM | [5] 74.1 µM | [6] 89.8 µM | [7] 90.1 µM
inactive: [2] | [4]

CCOCN(C(=O)CCl)c1c(C)cccc1CC
inactive: [2] | [3] | [4] | [5] | [6]
active: [7] 0.077 µM | [10] 89.5 µM

Source: PubChem BioAssay (EPA / NIEHS)
